# An excerpt weighted towards active compounds, which were near 28% of everything screened.
# CYP2C19 act – human CYP2C19 activators, primary screen, biochemical, luminescence; recombinant CYP2C19, luciferin-H EGE luminescence; stronger effect = higher value; 0 = fully inhibited enzyme, 1 = untreated enzyme; AID 1025, 2008; Cytochrome P450 2C19 (Homo sapiens), P33261; 96,000 tested, under 10 active; activation factor at 5 µM;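 active = activation factor of at least 2 at 5 µM in the primary screen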
# Pyk2 oligo antag – antagonists of Pyk2 self-association, primary screen, Q293 cells, FERM NanoBiT luminescence, HTS | actives 0.83% (n = 99,000) | stronger effect = lower value | z-score (the deposit names both 25 µM and 10 µM) | Protein-tyrosine kinase 2-beta (Homo sapiens), Q14289;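 active = Z-score of -3 or lower, scaled per plate to the spread of control and sample wells; inactive = z-score above -3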;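 also: negative z-score means lost luminescence so less FERM oligomerization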
# CYP2C19 inhib – blockers of cytochrome P450 2C19 activity – biochemical, luminescence, ADME assay, primary screen; actives 21% (n = 96,000); inhibition, % at 5 µM; AID 778, 2007; CYP2C19 Supersomes, luciferin-H EGE luminescence, 30 min; P33261;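 active = CYP2C19 inhibition above a set limit at 5 µM in the primary screen, cut at about 50% in these data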
# CYP2C9 inhib – blockers of cytochrome P450 2C9 activity – biochemical, luminescence, ADME assay, primary screen | P11712 | CYP2C9 Supersomes, luciferin-H conversion | inhibition, % at 5 µM | actives 20% (n = 96,000) | AID 777, 2007;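 active = blocking of liver enzyme CYP2C9 beyond about 50% at 5 µM, limit read from the data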
# CYP2C9 act – human CYP2C9 activators, primary screen, biochemical, luminescence. actives 1.4% (n = 96,000). recombinant CYP2C9, luciferin-H conversion; stronger effect = higher value; factor 1 = untreated enzyme, 0 = blocked. activation factor at 5 µM;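 active = activation factor of 2 or more for CYP2C9 at a 5 µM dose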
# Numbers stand for hits; . = inactive; / = not tested or not shown.
SMILES,CYP2C19 act,Pyk2 oligo antag,CYP2C19 inhib,CYP2C9 inhib,CYP2C9 act
COc1cccc(C2CC(c3cccc(C)c3)n3ncnc3N2)c1 (stereo not drawn),.,/,74.1,67.3,.
COc1ccc(/C(C)=N/N=C(\C)c2ccc(OC)cc2OC)c(OC)c1,/,.,/,/,/
CSCC[C@H](NC(=O)NCc1ccc(F)cc1)C(=O)O,.,.,.,.,.
COc1ccc(OC)c(S(=O)(=O)Nc2ccc(C(N)=O)cc2)c1,.,.,60,.,.
Cc1cccc[n+]1CC(=O)Nc1ccc([N+](=O)[O-])cc1Cl,.,.,.,.,.
COc1ccc(CC(=O)OCC(=O)NC(=O)NC2CCCCC2)cc1,.,.,.,55.6,.
Fc1ccc(CSc2nnc(-c3cccnc3)n2Cc2ccco2)cc1,.,.,.,.,.
O=c1oc2cc(O)ccc2c2ccccc12,.,.,.,.,2.2
COc1ccccc1N1CCN(c2nc3ccccc3nc2C(C#N)C(=O)OC(C)C)CC1 (stereo not drawn),.,.,.,66,.
COc1ccccc1CNC(=O)C1CCN(S(=O)(=O)c2ccc3c(c2)OCCCO3)CC1,/,.,/,/,/
CC1CCCCN1S(=O)(=O)c1ccc(NC(=O)c2cccs2)cc1 (stereo not drawn),.,.,56,74,.
Cc1cc(C(F)(F)F)n2nc(-c3cnn(C)c3C(F)(F)F)c(Cl)c2n1,.,.,51.2,72.1,.
O=C(CN1CCN(S(=O)(=O)c2ccc(Br)cc2)CC1)Nc1ccc2c(c1)OCCO2,.,.,78,.,.
N#CC1=C(N)Oc2cc3ccccc3cc2C1c1cccnc1 (stereo not drawn),.,.,66,82,.
COCCN(C(=O)CCC(=O)Nc1ccccn1)C(C(=O)NC1CCCC1)c1ccc(OC)cc1 (stereo not drawn),/,.,/,/,/
COc1ccc(/C=N\NC(=O)C2C(=O)NCC2c2ccccc2)cc1O (stereo not drawn),.,.,.,.,.
CCOc1ccc(C(=O)Nc2c3c(nn2C(C)(C)C)CSC3)cc1OCC,.,.,.,.,.
Cc1cccc(-n2nnc(C(=O)NCc3ccccc3)c2N)c1,/,.,/,/,/
CCOC(OCC)P(=O)(C(C)C)C(C)C,.,.,.,.,.
COc1nc(Nc2ccc([N+](=O)[O-])cc2)nc(NC(C)C)n1,/,.,/,/,/
Cc1ccc(CC2CC(=O)N(CC(=O)O)C2=O)cc1 (stereo not drawn),/,.,/,/,/
CCc1ccc2[nH]c(=O)c(CN(CCO)C(=O)NCc3ccccc3)cc2c1,.,.,.,.,.
O=C(NCc1cccnc1)/C(=N\O)c1ccccc1,.,.,.,.,.
CC(=O)c1c(C)[nH]c(C(=O)OCc2nnc(-c3ccccc3)o2)c1C,.,.,.,.,.
CCCN(S(=O)(=O)c1ccc(OCC)cc1)S(=O)(=O)c1cccs1,.,.,.,.,.
SMILES,CYP2C19 act,Pyk2 oligo antag,CYP2C19 inhib,CYP2C9 inhib,CYP2C9 act
CCC(=O)N1CCN(c2ccc(NC(=O)c3cc4ccccc4o3)cc2Cl)CC1,.,-3.1,.,50,.
CCOC(=O)c1[nH]c2ccc(OC)cc2c1NC(=O)c1ccc2c(c1)OCO2,.,.,62,.,.
CCCCn1nc2cc(C(=O)NCCc3cccs3)ccc2c1OCC,.,/,61,53,.
CC(=O)NCN1CCN(CNC(C)=O)CC1,.,.,.,.,.
CCC(C)c1ccc(NC(=O)COC(=O)C2=COCCO2)cc1 (stereo not drawn),.,.,.,.,.
NNS(=O)(=O)c1ccc(Cc2ncc(C(F)(F)F)cc2Cl)s1,.,.,70.0,.,.
Cc1ccc(CNC(=O)C23CN(Cc4ccccc4)CC2C(c2ccc([N+](=O)[O-])cc2)=NO3)o1 (stereo not drawn),.,/,.,54,.
Cc1nn(Cc2ccc(Cl)c(Cl)c2)c(C)c1NC(=O)c1cc(-c2ccc3c(c2)OCO3)on1,.,.,.,66,.
COc1ccc(CSC(=N)N)cc1[N+](=O)[O-],.,.,51.3,61.7,.
O=C(CN1CCC(n2nnc3cc(F)ccc32)CC1)NCCc1ccccc1,/,.,/,/,/
COc1cc(Cl)c(C)cc1NC(=O)CSC,.,.,52,.,.
C=CCOC(=O)C1=C(C)NC(SCC(=O)Nc2ccc(C)c(Cl)c2)=C(C#N)C1c1ccco1 (stereo not drawn),.,.,52,79,.
O=C(O)C1CC(c2ccccc2F)=NO1 (stereo not drawn),.,.,.,.,.
CC(C)CNC(=O)C1CCCN1S(=O)(=O)c1ccc(Cl)cc1 (stereo not drawn),.,.,.,.,.
